From PubChem BioAssay (NCATS) come the findings set out here.

Records with an inconclusive call do not appear. Activity calls are given as the source filed them. Unless noted, calls follow the shape of the dose curve; as a rule, active = well fitted curve in the direction sought with a large enough effect; inconclusive = small, poorly fitted or top-dose-only effect, or another doubt; inactive = no such curve, though single readings can be large; an effect the other way counts as inactive or inconclusive.

Test [1] deals with Lysosomal acid glucosylceramidase (Homo sapiens) (UniProt P04062). Description: Glucocerebrosidase-p2 (AID 348; in the data active = potency below about 10 µM; also: potency is read from the fitted curve at half-maximal effect). The settings on record: purified GBA, blue fluorogenic substrate, 40 min. The method, boiled down: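 Normal human glucocerebrosidase (0.2 nM) with blue fluorogenic substrate (80 uM final) in citrate/phosphate pH 5.9 with 10mM sodium taurocholate, 0.01% tween-20; 40 min RT, NaOH/glycine stop; fluorescence Ex 365/Em 440; AC50 from a titration from 0.6 nM upwards.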

Test [2] deals with Cytochrome P450 1A2 (Homo sapiens) (UniProt P05177). The experiment in a line: p450-cyp1a2 (AID 410; calls by dose curve; also: potency is read from the fitted curve at half-maximal effect). The method, boiled down: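 O-Demethylation of luciferin 6' methyl ether by human CYP1A2 is monitored as luciferase luminescence. Substrate sits at Km (100uM); enzyme is 20nM. Values are scaled to 57 uM furafylline as maximal inhibition.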
Test [3] is described as follows: NFAT Signaling Pathway (AID 444; active = well fitted curve in either direction with a large enough effect, not every such curve was filed as active;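 also: carbachol stimulus at about its EC50 of 1 µM final; % is scaled to controls: 0 for no effect and ±100 for the full control effect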). The settings on record: Jurkat NFAT-bla M1, carbachol, beta-lactamase ratio, 5 h; at 7.69 µM (top of the series) unless noted. The method, boiled down:
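Jurkat cells carrying an NFAT-driven β-lactamase reporter and co-transfected muscarinic M1 receptor were treated with compound plus carbachol (1 uM final, an EC50 level) for 5 h at 37 °C. CCF4 loading followed for 1 h at RT; 460/530 nm ratio gave %activity.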

Test [4] is described as follows: Stat Signaling Pathway (AID 446; active = well fitted curve in either direction with a large enough effect, not every such curve was filed as active;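 also: ME-180 cervical cancer cells given 40 pM IL-6 alongside compound; SIE-controlled beta-lactamase reporter measured as 460/530 nm FRET emission ratio; % is scaled to controls: 0 for no effect and ±100 for the full control effect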). The settings on record: ME-180 SIE beta-lactamase reporter, IL-6 stimulated, 5 h; at 7.69 µM (top of the series) unless noted. The essentials: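 Normalization used AC90 stimulation (300 pM IL-6) and AC90 inhibition (125 nM pan-JAK inhibitor at 40 pM IL-6). The underlying signal is SIE-driven beta-lactamase in ME-180 cells after 5 h IL-6 exposure with compound.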

The target in test [5] is Glucocorticoid receptor (Homo sapiens) (UniProt P04150). The experiment in a line: GR-GFP Redistribution (AID 450;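 active = compounds whose dose series gives a full or clear partial fitted curve of increased nuclear translocation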; also: potency is read from the fitted curve at half-maximal effect). Particulars: U2OS GR-GFP nuclear translocation, laser cytometry, 2 h.
The target is the same in test [6]. Description: GR-EFC Redistribution (AID 451; calls by dose curve; also: potency is read from the fitted curve at half-maximal effect). The settings on record: CHO-K1 GR-EFC translocation, beta-gal luminescence, 2 h. The essentials: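 CHO-K1 cells stably expressing nuclear-localized β-gal enzyme acceptor and GR fused C-terminally to the enzyme donor fragment; ligand-driven nuclear translocation restores β-gal by complementation. Compounds titrated up to 46 uM final, 2 h at 37 °C; luminescence read.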

Test [7] has as its target Mitogen-activated protein kinase 10 (Mus musculus) (UniProt Q61831). Description: JNK3 AlphaScreen Assay (AID 530; active = well fitted curve in either direction with a large enough effect, not every such curve was filed as active;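 also: kinase came from lysate of stimulated human HepG2 cells; signal reports phosphorylation of biotinylated GST-cJun 1-79 at Ser73 with 10 µM ATP; % is scaled to controls: 0 for no effect and ±100 for the full control effect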). The essentials:
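Phosphorylation of biotinylated GST-cJun(1-79) at Ser73 is measured by AlphaScreen proximity luminescence. Enzyme is JNK3 in HepG2 lysates activated with interleukin-1beta and tumor necrosis factor alpha; ATP is 10 uM final.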
(In general: Bead proximity is the source of the signal in Alpha formats.)

In test [8] the target is Cytochrome P450 3A4 (Homo sapiens) (UniProt P08684). Description: qHTS Assay for Inhibitors and Substrates of Cytochrome P450 3A4 (AID 884). Also: potency is read from the fitted curve at half-maximal effect; nearly all actives have a fitted effect of over 50% in size. The method, boiled down:
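Luminescent readout of luciferin produced by CYP3A4 (20 nM) dealkylation of Luciferin-PPXE, 25 uM (its KM). NADPH-driven reaction ran 60 min at RT after 10 min compound preincubation; data scaled to 57 uM ketoconazole as 100% inhibition.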
On the technique in general: qHTS replaces the single test concentration by a dilution series.

The target is the same in test [9]. Description: qHTS Assay for Activators of Cytochrome P450 3A4 (AID 885). Also: nearly all actives have a fitted effect of over 65% in size. The essentials:
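Human CYP3A4 dealkylates Luciferin-PPXE to luciferin, which luciferase detection converts to light. Substrate was at its KM (25uM), buffer 200mM KPO4, reaction 60 min at RT.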

A short description of test [10]: qHTS Assay for Lipid Storage Modulators (AID 1519; calls by dose curve). The settings on record: Drosophila S3 cells, BODIPY lipid droplet/cell ratio, laser cytometry, cells loaded with oleic acid; for activity change, negative = inhibition: at 57.5 µM (top of the series). The method, boiled down: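 Cells seeded at 5,000 per well were treated with compounds over a concentration series and loaded with oleic acid (400 uM, as added). Lipid droplet fluorescence (488 nm excitation, 500-530 nm channel) was read by laser-scanning cytometry and normalized to 20 uM Triacsin C.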

The target of test [11] is Dual specificity protein kinase CLK4 (Homo sapiens) (UniProt Q9HAZ1). The experiment in a line: qHTS Assay for Inhibitors of CDC-like Kinase 4 (ADP-Glo Assay) (AID 1771). Also: nearly all actives have a fitted effect of over 70% in size. Also: potency is read from the fitted curve at half-maximal effect. The essentials:
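Compounds are pin-transferred onto substrate mix (100 uM RS peptide, 1 uM ATP), then 25 nM Clk4 is added. After 1 hr at room temperature, ADP-Glo reagent runs 45 min, detection reagent 30 min, then luminescence is read.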

Test [12] addresses Ubiquitin carboxyl-terminal hydrolase 1 (Homo sapiens) (UniProt O94782). The experiment in a line: Inhibitors of USP1/UAF1: Pilot qHTS (AID 504865).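 Also: rhodamine fluorescence freed from ubiquitin-rhodamine substrate followed over time; top concentration of the series differs between compounds; % is scaled to controls: 0 for no effect and ±100 for the full control effect; nearly all actives have a fitted effect of over 35% in size.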 The essentials:
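USP1/UAF1 complex (1nM) preincubated with compound 15 min at room temperature, then Ub-Rho substrate (150nM final) added. Fluorescence read kinetically at 480/540 nm, 6 reads every 60 seconds. Buffer: 50mM HEPES pH 7.8, 0.5mM EDTA, 0.1 mg/ml BSA, 1mM TCEP, 0.01% Tween-20.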

A short description of test [13]: Primary qHTS for small molecule stabilizers of the endoplasmic reticulum resident proteome: Secreted ER Calcium Modulated Protein (SERCaMP) assay (AID 1508630). Also: % is scaled to controls: 0 for no effect and ±100 for the full control effect. The essentials:
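The SH-SY5Y reporter protocol was run at 3 concentrations up to 38.3 uM (primary) or 11 concentrations (follow-up): 16 h compound, 100 nM thapsigargin for 4 h, then extracellular luciferase luminescence.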

Test [14] can be described thus: AP1 Signaling Pathway (AID 357; active = well fitted curve in either direction with a large enough effect, not every such curve was filed as active; also: % is scaled to controls: 0 for no effect and ±100 for the full control effect). The settings on record: ME-180 AP-1-bla reporter, EGF-induced, beta-lactamase ratio, 5 h; at 7.69 µM (top of the series) unless noted. The essentials:
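ME-180 cells with beta-lactamase reporter under AP-1 response element, stimulated with EC50 EGF; compounds tested in titration series, 5 h at 37 °C. CCF4 substrate added 2.5 h at room temperature; 460/530 nm emission ratio gave %activity and AC50.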

Test [15] concerns the target Dual specificity protein kinase CLK4 (Homo sapiens) (UniProt Q9HAZ1). The experiment in a line: qHTS Assay for Inhibitors of CDC-like Kinase 4 (ADP-FP Assay) (AID 1795). Also: nearly all actives have a fitted effect of over 60% in size. Also: potency is read from the fitted curve at half-maximal effect. The essentials: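 Recombinant human Clk4 (6.25 nM) phosphorylated RS repeat peptide (100 uM) with 1 uM ATP in Tris pH 7.5/MgCl2/EGTA/DTT/Triton buffer for one hour. ADP was quantified by Transcreener competitive fluorescence polarization against an ADP calibration curve.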

A short description of test [16]: qHTS Assay for Identification of Small Molecule Agonists for Hypoxia Response Element Signaling Pathway (AID 914; active = well fitted activation curve with a large enough effect in the signal ratio, with a control signal flat, not every such curve was filed as active; the % refers to the signal ratio; also: potency is read from the fitted curve at half-maximal effect). Particulars: ME-180 (cervical carcinoma) HRE-bla reporter, beta-lactamase ratio, CoCl2, 17 h; activation: stronger effect = higher value. The essentials:
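Cells were plated overnight, pin-dosed with compound in a titration series, co-stimulated with EC50 CoCl2 and incubated 17 hours at 37 degrees Celsius. CCF4 substrate was then loaded, and AC50 values came from the 460nm/530nm ratio.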

Test [17] has as its target 3',5'-cyclic-AMP phosphodiesterase 4B (Homo sapiens) (UniProt Q07343). The experiment in a line: qHTS Assay for Inhibitors of PDE-IV (AID 607; active = well fitted activation curve with a large enough effect in the main read-out, with a control signal flat, not every such curve was filed as active; also: % of control where 0% means no effect). The essentials: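 HEK293 ACTOne cells with CNG channel (1000/well), endogenous PDE4; membrane potential dye, compounds up to 22.9 uM final. Fluorescence Ex 535/Em 590; RO 20-1724 (100 uM final) as reference.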
Test [18] addresses Cytochrome P450 2C19 (Homo sapiens) (UniProt P33261). Description: qHTS Assay for Inhibitors and Substrates of Cytochrome P450 2C19 (AID 899). Also: potency is read from the fitted curve at half-maximal effect; nearly all actives have a fitted effect of over 60% in size. The essentials: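 NADPH-dependent conversion of Luciferin-H EGE (10uM, at KM) by 5nM enzyme in 50mM KPO4, 60 min at 37C following 10 min compound preincubation. Stopped with luciferin detection buffer; luminescence read after 20 min.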

Setting [19] is: measured here: cell count channel max response.
The mark [20] stands for this setting: measured here: lipid channel max response.

Dual specificity protein kinase CLK4 (Homo sapiens), sequence (Q9HAZ1 whole entry, looked up): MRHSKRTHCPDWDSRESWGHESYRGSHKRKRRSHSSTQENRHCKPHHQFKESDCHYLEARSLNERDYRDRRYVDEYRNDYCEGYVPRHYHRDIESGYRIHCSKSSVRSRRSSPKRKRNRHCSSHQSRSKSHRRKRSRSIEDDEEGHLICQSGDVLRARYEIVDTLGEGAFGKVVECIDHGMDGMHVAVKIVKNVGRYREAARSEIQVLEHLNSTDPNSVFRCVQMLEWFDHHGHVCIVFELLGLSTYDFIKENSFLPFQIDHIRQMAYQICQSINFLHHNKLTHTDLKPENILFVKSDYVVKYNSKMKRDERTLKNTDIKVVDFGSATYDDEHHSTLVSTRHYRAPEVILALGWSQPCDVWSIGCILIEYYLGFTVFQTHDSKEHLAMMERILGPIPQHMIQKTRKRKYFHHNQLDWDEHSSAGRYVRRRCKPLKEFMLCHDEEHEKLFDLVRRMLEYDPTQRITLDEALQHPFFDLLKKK
Glucocorticoid receptor (Homo sapiens), sequence (P04150 whole entry, looked up, the tested form may be a part): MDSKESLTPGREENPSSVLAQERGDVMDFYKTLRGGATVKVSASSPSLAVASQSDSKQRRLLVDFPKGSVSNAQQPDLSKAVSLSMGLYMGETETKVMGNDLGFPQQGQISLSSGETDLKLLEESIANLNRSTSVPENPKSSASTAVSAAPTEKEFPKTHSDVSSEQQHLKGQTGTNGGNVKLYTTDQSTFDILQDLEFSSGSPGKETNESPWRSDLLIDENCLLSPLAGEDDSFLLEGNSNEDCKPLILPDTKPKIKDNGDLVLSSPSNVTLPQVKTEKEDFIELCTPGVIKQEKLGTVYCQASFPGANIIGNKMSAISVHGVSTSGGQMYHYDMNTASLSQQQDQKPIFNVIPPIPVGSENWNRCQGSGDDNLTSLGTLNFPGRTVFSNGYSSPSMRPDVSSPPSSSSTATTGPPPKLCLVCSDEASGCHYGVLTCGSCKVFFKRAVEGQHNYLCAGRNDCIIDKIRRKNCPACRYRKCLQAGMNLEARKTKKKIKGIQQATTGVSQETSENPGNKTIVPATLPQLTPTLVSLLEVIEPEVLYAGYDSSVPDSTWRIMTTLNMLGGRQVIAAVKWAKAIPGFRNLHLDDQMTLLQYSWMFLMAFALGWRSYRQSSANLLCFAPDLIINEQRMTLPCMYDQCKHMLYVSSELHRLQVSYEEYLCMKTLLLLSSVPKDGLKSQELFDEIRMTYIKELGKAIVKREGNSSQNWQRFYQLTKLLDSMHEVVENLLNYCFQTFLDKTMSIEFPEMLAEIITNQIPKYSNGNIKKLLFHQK
Lysosomal acid glucosylceramidase (Homo sapiens), sequence (P04062 whole entry, looked up): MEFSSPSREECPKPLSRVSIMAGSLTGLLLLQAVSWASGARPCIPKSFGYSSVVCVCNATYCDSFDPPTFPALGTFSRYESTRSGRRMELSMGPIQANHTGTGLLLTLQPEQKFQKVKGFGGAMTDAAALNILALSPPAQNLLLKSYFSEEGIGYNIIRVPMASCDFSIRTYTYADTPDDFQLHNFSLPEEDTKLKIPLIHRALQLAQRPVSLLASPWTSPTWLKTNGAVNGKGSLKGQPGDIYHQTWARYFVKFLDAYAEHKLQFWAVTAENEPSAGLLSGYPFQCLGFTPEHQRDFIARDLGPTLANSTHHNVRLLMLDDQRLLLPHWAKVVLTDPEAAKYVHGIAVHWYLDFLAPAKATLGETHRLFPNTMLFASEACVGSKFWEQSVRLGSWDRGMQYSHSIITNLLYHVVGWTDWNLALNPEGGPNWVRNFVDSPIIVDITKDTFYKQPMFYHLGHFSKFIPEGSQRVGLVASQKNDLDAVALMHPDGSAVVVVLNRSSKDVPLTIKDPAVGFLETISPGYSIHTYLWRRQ
Cytochrome P450 1A2 (Homo sapiens), sequence (P05177 whole entry, looked up): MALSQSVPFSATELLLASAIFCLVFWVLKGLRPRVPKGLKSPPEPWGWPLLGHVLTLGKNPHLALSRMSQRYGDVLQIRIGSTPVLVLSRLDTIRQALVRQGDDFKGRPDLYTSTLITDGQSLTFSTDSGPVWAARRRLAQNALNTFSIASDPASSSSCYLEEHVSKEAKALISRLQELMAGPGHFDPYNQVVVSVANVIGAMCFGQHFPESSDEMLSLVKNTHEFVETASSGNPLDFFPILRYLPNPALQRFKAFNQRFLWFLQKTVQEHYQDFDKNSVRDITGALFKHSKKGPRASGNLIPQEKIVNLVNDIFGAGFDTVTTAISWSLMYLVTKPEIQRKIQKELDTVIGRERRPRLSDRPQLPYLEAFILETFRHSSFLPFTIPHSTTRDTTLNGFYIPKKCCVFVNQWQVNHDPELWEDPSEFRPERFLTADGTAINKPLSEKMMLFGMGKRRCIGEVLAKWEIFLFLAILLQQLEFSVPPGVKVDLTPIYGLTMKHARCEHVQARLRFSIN
Cytochrome P450 3A4 (Homo sapiens), sequence (P08684 whole entry, looked up): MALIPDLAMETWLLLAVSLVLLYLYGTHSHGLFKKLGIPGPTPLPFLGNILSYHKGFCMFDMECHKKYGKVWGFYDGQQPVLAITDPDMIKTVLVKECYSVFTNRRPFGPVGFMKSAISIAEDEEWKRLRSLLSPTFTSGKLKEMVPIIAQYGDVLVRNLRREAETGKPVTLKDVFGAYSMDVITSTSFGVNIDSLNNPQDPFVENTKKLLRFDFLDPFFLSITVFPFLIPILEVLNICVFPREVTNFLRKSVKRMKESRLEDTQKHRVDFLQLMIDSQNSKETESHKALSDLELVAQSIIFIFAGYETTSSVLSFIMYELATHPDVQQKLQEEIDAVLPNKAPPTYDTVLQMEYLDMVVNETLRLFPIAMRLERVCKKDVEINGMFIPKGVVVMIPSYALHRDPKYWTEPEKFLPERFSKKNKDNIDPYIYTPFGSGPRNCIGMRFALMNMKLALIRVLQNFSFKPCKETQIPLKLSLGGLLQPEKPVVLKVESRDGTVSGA
Ubiquitin carboxyl-terminal hydrolase 1 (Homo sapiens), sequence (O94782 whole entry, looked up): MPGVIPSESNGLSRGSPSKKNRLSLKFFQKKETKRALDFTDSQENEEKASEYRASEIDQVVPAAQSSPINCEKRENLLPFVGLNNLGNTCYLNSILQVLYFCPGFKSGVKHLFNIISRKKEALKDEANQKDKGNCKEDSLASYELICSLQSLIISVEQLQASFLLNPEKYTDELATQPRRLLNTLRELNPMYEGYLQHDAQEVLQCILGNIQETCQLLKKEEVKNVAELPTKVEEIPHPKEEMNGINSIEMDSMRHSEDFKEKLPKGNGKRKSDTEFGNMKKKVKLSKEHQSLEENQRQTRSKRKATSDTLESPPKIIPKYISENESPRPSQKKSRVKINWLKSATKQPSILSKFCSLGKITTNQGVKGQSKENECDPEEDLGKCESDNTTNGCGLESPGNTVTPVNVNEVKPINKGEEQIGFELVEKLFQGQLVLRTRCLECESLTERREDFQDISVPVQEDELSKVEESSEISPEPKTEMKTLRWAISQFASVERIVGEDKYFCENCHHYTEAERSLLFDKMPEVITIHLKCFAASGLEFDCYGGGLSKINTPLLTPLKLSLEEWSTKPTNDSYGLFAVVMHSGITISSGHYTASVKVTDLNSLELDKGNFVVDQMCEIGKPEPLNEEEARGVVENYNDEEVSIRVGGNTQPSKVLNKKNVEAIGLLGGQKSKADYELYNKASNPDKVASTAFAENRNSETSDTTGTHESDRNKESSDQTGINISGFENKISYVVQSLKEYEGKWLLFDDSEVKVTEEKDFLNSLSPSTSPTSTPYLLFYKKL
3',5'-cyclic-AMP phosphodiesterase 4B (Homo sapiens), sequence (Q07343 whole entry, looked up): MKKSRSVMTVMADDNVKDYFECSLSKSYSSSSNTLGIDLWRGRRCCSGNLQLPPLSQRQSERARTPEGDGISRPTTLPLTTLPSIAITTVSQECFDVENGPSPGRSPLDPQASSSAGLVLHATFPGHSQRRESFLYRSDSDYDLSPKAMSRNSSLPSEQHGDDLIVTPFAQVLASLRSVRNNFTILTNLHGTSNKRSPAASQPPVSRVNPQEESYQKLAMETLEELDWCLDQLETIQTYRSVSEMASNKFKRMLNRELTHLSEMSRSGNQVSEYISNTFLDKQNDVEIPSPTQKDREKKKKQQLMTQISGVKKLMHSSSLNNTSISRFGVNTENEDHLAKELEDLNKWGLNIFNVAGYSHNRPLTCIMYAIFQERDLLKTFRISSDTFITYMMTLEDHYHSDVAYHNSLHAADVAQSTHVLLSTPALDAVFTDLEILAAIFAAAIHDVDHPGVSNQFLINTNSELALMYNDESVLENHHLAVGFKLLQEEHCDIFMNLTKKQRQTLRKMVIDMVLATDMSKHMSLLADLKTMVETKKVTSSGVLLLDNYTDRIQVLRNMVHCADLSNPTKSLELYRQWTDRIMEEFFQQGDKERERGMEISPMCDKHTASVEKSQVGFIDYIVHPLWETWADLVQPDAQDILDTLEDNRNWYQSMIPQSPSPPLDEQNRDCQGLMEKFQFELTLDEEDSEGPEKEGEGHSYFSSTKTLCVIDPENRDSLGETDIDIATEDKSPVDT
Cytochrome P450 2C19 (Homo sapiens), sequence (P33261 whole entry, looked up): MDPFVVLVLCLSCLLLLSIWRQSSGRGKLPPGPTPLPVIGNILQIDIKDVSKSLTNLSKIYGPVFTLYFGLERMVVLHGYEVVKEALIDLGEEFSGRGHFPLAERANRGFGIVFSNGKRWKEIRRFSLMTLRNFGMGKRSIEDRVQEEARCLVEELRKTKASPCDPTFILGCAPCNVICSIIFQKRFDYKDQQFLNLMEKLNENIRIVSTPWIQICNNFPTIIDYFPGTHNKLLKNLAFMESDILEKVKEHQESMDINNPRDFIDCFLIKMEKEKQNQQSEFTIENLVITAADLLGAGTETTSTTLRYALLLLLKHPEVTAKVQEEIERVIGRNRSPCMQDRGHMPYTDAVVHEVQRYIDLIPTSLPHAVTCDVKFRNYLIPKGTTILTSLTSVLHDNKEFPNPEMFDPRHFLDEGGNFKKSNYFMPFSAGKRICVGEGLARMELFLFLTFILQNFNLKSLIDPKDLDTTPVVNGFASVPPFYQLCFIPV

Turning to `COc1ccc(CNc2ncnc3ccc(-c4cccnc4)cc23)c(OC)c1`, the Potency in [1] is > 11.4 µM (inactive); in [2], 0.398 µM (active); in test [5], > 46 µM (inactive); in test [6], > 46 µM (inactive); in [8], 1.26 µM (active); in [11], 14.1 µM (active). For the same compound, the activity change, negative = inhibition is 29.9% (inactive) in [3] and -5.09% (inactive) in test [10]. The activity, negative = inhibition in test [4] was 2.05% (inactive). In addition, in [7], the call was inactive. Moreover, the Potency result in [9], in test [12] and in [13] was “inactive” in each case. Moreover, the results for the max response in test [10] (setting [19]) and in test [10] (setting [20]) were -15.1% and -21.1%, respectively.
In the case of `Cc1noc(C)c1-c1cc(Nc2ccccc2)ncn1`, the Potency in [1] was > 11.4 µM (inactive); in test [2], 1.26 µM (active); in [5], > 46 µM (inactive); in test [6], > 46 µM (inactive). Also, the activity change, negative = inhibition in test [14] is -11.6% (inactive); in test [3], -3.87% (inactive); in test [10], 4.92% (inactive). Besides, in test [4], the activity, negative = inhibition is -5.08% (inactive). The outcome in test [7] was inactive. Also, the max response in [10] (setting [19]) turned out to be 15.2%; in test [10] (setting [20]), 17.9%. The Potency result in test [15], in test [12] and in [13] was “inactive” throughout.
Consider `CCNc1ncc2nc(-c3cc(F)cc(F)c3)c(=O)n(C)c2n1`, for which the Potency in test [1] was > 11.4 µM (inactive); in test [2] it was 2 µM (active); in [5], > 9.22 µM (inactive); in test [6] it was > 46 µM (inactive); in test [16], 3.16 µM (active). Besides, in test [7], the compound was classed as inactive. Moreover, in test [10], the activity change, negative = inhibition was -1.81% (inactive). The max response in test [10] (setting [19]) is -4.13%; in [10] (setting [20]) it was -3.55%. Besides, the Potency entry in test [12] and in test [13] was “inactive” each time.
In the case of `COc1ccc(Oc2ncc3nc(-c4ccc(OC)cc4)c(=O)n(C4CC4)c3n2)cc1`, the results for the Potency in [1] and in [5] were > 11.4 µM (inactive) and > 9.22 µM (inactive), respectively. For the same compound, the activity change, negative = inhibition was -17.1% (inactive) in test [14], 18.7% (inactive) in test [3] and -0.219% (inactive) in test [10]. In addition, the call in test [7] was inactive. Besides, the Potency result in test [17], in [11], in test [15], in test [12] and in test [13] was “inactive” each time. For the same compound, the max response is 4.42% in test [10] (setting [19]) and -0.829% in test [10] (setting [20]).
As for `COCCn1c(=O)c(-c2cccc(C#N)c2)nc2cnc(N(C)C)nc21`, the Potency is > 11.4 µM (inactive) in test [1], 2 µM (active) in [2], > 9.22 µM (inactive) in test [5] and > 46 µM (inactive) in test [6]. In addition, the activity change, negative = inhibition in test [14] is -1.01% (inactive); in test [3], -2.05% (inactive); in test [10], 3.6% (inactive). Besides, the activity, negative = inhibition in test [4] was -10.5% (inactive). The compound was classed as inactive in test [7]. For the same compound, the Potency result in [17], in test [11], in test [15], in [12] and in [13] was “inactive” each time. Besides, the max response in test [10] (setting [19]) came to 16.6%; in test [10] (setting [20]) it was 17.9%.
In the case of `c1ccc(CNc2cc(-c3cccnc3)ncn2)cc1`, the Potency in [1] was > 11.4 µM (inactive); in test [5], > 46 µM (inactive); in test [6], > 46 µM (inactive); in [11], 4.47 µM (active); in [15], 5.01 µM (active). For the same compound, the activity change, negative = inhibition in test [14] was 1.27% (inactive); in [3], 15.4% (inactive); in [10] it was 7.56% (inactive). In addition, the activity, negative = inhibition in [4] is 14.9% (inactive). Also, the result in test [7] was inactive. Further, the max response in test [10] (setting [19]) worked out at 11.5%; in [10] (setting [20]), 21.7%. For the same compound, the Potency result in test [12] and in [13] was “inactive” throughout.
For the compound `Cc1ccccc1-c1ccc2ncnc(NC3CC3)c2c1`, the Potency is > 11.4 µM (inactive) in test [1]; > 46 µM (inactive) in test [5]; > 46 µM (inactive) in test [6]; 3.16 µM (active) in test [8]; 1.26 µM (active) in test [18]; 7.08 µM (active) in [11]. The Potency in [15] is 12.6 µM (active). Besides, the activity change, negative = inhibition in test [14] was 5.4% (inactive); in [3], 3.53% (inactive); in [10] it was -3.61% (inactive). Moreover, the compound was classed as inactive in test [7]. The Potency result in [9], in test [12] and in test [13] was “inactive” throughout. The max response in test [10] (setting [19]) is 4.35%; in test [10] (setting [20]), -0.878%.
